Experimental findings from PubChem BioAssay AID977630 (Broad Institute, 2014) are described below.

Screen size: about 1,600 compounds; fewer than 10 were called active. Another 48% or so got no clear call; they are omitted.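 Rule for the calls: active = Normal-ribosome green reporter loss at least double humanized-ribosome red reporter loss, with overall culture growth inhibition under a set limit; inconclusive = no clear call, values can overlap the other calls; inactive = the rest.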 The list is a sample of the results. Measured potencies and affinities stand elsewhere.

A short description of this assay: growth inhibition of wild-type GFP E. coli, H38-humanized RFP comparator, dose response, H38 mutant RFP vs wild-type GFP, cherry-pick (AID 977630).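 Note: wild-type GFP strain mixed equally with humanized-ribosome H38 mutant expressing RFP.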 Conditions: mixed culture, 24 h; series mostly up to 50 µM.
On to `COc1ccccc1-c1noc2ncnc(Nc3cccc(C)c3C)c12`, for which the molecule was classed as inactive.
Under `Cc1ccc([N+](=O)[O-])c(OCCn2cnc3ccccc32)c1` stands “inactive”; under `Cc1cc2nc(SCC(=O)O)nc(C)c2cc1C`, “inactive”; under `COc1ccc(CN2C(=O)CC(Cc3cc(C)cc(C)c3)C2=O)cc1OC` (stereo not given), “inactive”.
For the molecule `O=C(CN(c1ccc(F)cc1)S(=O)(=O)c1ccccc1)Nc1ccccc1C(=O)O`, the outcome was inactive.
Next, `COc1ccc(OC)c(-c2nn(-c3ccccc3)cc2C(=O)N2CCc3ccccc3C2)c1`: “inactive”; `CN(C)c1ccc(-c2nnn(CC(=O)Nc3ccccc3N3CCOCC3)n2)cc1`: “inactive”.
Next, `CC(CCc1ccccc1)NC(=O)CCC1CCCC1` (stereo not given): “inactive”; `COc1ccc(-c2nc(C3CCCCC3)no2)cc1OC`: “inactive”.
Under `CCC1(C(=O)OC)CCc2c(cc(OC)c3ccccc23)C1=O` (stereo not given) stands “inactive”.
With `CN(Cc1c(F)cccc1Cl)C(=O)c1ccc(NS(=O)(=O)c2ccc3[nH]c(=O)[nH]c3c2)cc1`, the molecule was classed as inactive.
Consider `Nc1ccc(C(=O)Nc2ccc3nc(-c4ccncc4)[nH]c3c2)cc1`, for which the molecule was classed as inactive.
Regarding `Cc1ccccc1Nc1c(-c2cccnc2)nc2ccc(Br)cn12`, the result was inactive.
On to `CN(C)S(=O)(=O)c1cccc(C(=O)Nc2ccc(C(=O)Nc3cccc(S(N)(=O)=O)c3)cc2)c1`, for which the outcome was inactive.
As for `CCN(CC)c1nc(Oc2ccc(C(=O)OC)cc2)nc(N2CCOCC2)n1`, the molecule was classed as inactive.
Under `Cc1nc2ncnn2c(N2CCC(C(=O)NC3CCCC3)CC2)c1Cc1ccccc1` stands “inactive”; under `CCN(CC(=O)Nc1cccc(S(=O)(=O)N2CCCC2)c1)CC(=O)Nc1ccccc1OC`, “inactive”; under `COCc1nnc(NC(=O)c2ccc(S(=O)(=O)N3CCCC3)cc2)o1`, “inactive”.
`Cc1cccc(N2Cc3ccc(Br)cc3C2)c1`: the molecule was called inactive.
Next, `CCN(CC)S(=O)(=O)c1ccc(N2CCCC2)c(NC(=O)c2ccccc2OC)c1`: “inactive”; `O=C(Nc1ccc(Nc2ccccc2)cc1)c1ccc(F)cc1`: “inactive”; `Fc1ccc(Br)cc1SCCc1ccncc1`: “inactive”.
Under `CCOC(=O)c1ccc(NC(=O)c2ccc(OC(C)C)c(OC)c2)cc1` stands “inactive”; under `COc1cccc(NC2=Nc3cccc4cccc2c34)c1`, “inactive”; under `CS(=O)(=O)N(CC(=O)N1CCc2ccccc2C1)c1cccc(Br)c1`, “inactive”.
Under `CC1Cc2cc(S(=O)(=O)N3CCN(c4cccc(Cl)c4)CC3)ccc2N1C(=O)C1CC1` (stereo not given) stands “inactive”.
As for `Cn1c(=O)c2c(ncn2CC(O)CNc2ccc(F)cc2)n(C)c1=O` (stereo not given), the call was inactive.
Next, `O=C(NCCCN1CCOCC1)c1sc2cc([N+](=O)[O-])ccc2c1Cl`: “inactive”; `CN1OC[C@@H]2CN(C(=O)c3ccco3)[C@H](c3ccc(-c4ccc(C#N)cc4)cc3)C[C@@H]21`: “inactive”; `COCC#Cc1ccc2c(c1)O[C@@H](CN(C)S(=O)(=O)c1cccc(F)c1)[C@@H](C)CN([C@H](C)CO)S2(=O)=O`: “inactive”.
Take `O=C(CSCc1cnn(-c2ccccc2)c1-n1cccc1)NCc1cccnc1`: the call was inactive.
Under `CCOC(=O)C1NN=C(C(=O)c2ccccc2)C1c1ccc(OC)cc1` (stereo not given) stands “inactive”.
Next, `CN1CCN(C(=O)c2cc3nc(-c4ccco4)cc(C(F)(F)F)n3n2)CC1`: “inactive”; `Cc1cccc(CN2C(=O)c3ccccc3Sc3ccc(C(=O)NCCN4CCOCC4)cc32)c1`: “inactive”.
Under `S=c1nc(-c2cccc(Br)c2)[nH][nH]1` stands “inactive”; under `O=C(Cc1ccc(Br)cc1)Nc1cccc(-c2cn3c(n2)SCC3)c1`, “inactive”; under `Cc1cc(SCC(=O)c2cccs2)n2nc(C)c(-c3ccc(Cl)cc3)c2n1`, “inactive”.
Turning to `CC(C)[C@@H]1CC[C@@H](C)C[C@H]1O`, the call was inactive.
Under `COc1ccc(-c2cc(C(=O)O)nc3ccc4ccccc4c23)cc1OC` stands “inactive”; under `COc1ccc(C(=O)COc2ccc(F)cc2)c(O)c1`, “inactive”; under `O=C(O)CC1(CC(=O)Nc2ccc3sccc3c2)CCCCC1`, “inactive”.
As to `CCOC(=O)C(CC)Sc1cc(C)nc2ccc(OC)cc12` (stereo not given), the result was inactive.
Next, `O=C(NC1CCCCC1)C(c1cccc2ccccc12)n1c(=O)c(-c2ccco2)nc2ccccc21` (stereo not given): “inactive”; `COc1cc(CC(=O)Nc2nc(C)cs2)cc(OC)c1OC`: “inactive”; `Cc1cc(NC(=O)c2sc(Nc3ccc(F)c(Cl)c3)nc2N)no1`: “inactive”.
Under `COc1cc(OC)cc(-c2nc3ccccc3c(=O)n2OC(=O)c2ccc(C)c(C)c2)c1` stands “inactive”; under `Cn1ccc2cc(-c3ccc4ncnc(NCc5cccs5)c4c3)ccc21`, “inactive”.
On to `Fc1ccccc1C1CCN(Cc2nc(CC3CC3)no2)C1` (stereo not given), for which the molecule was classed as inactive.
For the molecule `O=C(COc1ccc(Br)cc1)Nc1ccc(C(=O)Nc2ccccc2C(=O)O)cc1`, the call was inactive.
In the case of `C#CCOc1nc(Nc2cccc([N+](=O)[O-])c2)nc(OCC#C)n1`, the result was inactive.
Under `OC(COc1ccc(Cl)cc1)CN1CCN(c2ccccn2)CC1` (stereo not given) stands “inactive”; under `Cc1nn(-c2ccc(N3CCCCC3)nn2)c(C)c1CCC(=O)Nc1ccc(F)cc1`, “inactive”.
Turning to `COc1cc2c(cc1OC)C1(C)N(CC2)C(C(C)=O)=NN1c1ccc(Cl)cc1` (stereo not given), the outcome was inactive.
Turning to `O=C(Nc1ccc(C(F)(F)F)cc1)C1CCN(c2cnccn2)CC1`, the molecule was called inactive.
Next, `Cc1nn(CC(=O)OCCOc2ccc(Br)cc2)c(C)c1[N+](=O)[O-]`: “inactive”.
As to `NS(=O)(=O)c1cccc(NC(=O)COc2ncnc3c2cnn3-c2ccccc2)c1`, the call was inactive.
As to `c1ccc2c(c1)Nc1cc3ccccc3cc1S2`, the result was inactive.
With `CC(C)OC(=O)c1sc2nc(-c3ccccc3)ccc2c1N`, the molecule was called inactive.
With `COc1ccc(C2CC(c3ccc(Br)cc3)=NN2C(=O)CN2CCCC2)cc1` (stereo not given), the molecule was called inactive.
Next, `COc1ccc(CNC(=O)c2nc(S(=O)(=O)Cc3ccccc3)ncc2Cl)cc1`: “inactive”.
`CCc1nc2ccccc2c(C(=O)OCC(=O)NC(=O)c2cccn2C)c1C`: the result was inactive.
Next, `O=C(Nc1ccccc1N1CCOCC1)C1CCCCN1S(=O)(=O)c1ccccc1` (stereo not given): “inactive”.
Next, `CCOc1ccc(NC(=O)CCc2nnc3ccc(N4CCC(C)CC4)nn23)cc1`: “inactive”; `Cc1cc(C)cc(NS(=O)(=O)c2c(C(=O)N3CCCCCC3)c(C)n(C)c2C)c1`: “inactive”.
Next, `COc1ccc(CN(C)C(=O)c2cc(-c3ccc(OC)c(OC)c3)nc3ccccc23)c(OC)c1`: “inactive”; `CC1(C(=O)NS(=O)(=O)c2cccc(F)c2)CCN1C(=O)C1(c2ccc(Cl)cc2)CCC1` (stereo not given): “inactive”; `CC(C)(C)NC(=O)C(c1ccncc1)N(Cc1ccc(F)cc1)C(=O)c1ccc(-c2ccccc2)[nH]1` (stereo not given): “inactive”.
Take `Cc1ccc(C(=O)C2Oc3ccccc3C3CC(c4ccc(C)cc4)=NN23)cc1` (stereo not given): the molecule was classed as inactive.
Next, `Cc1nc(N2CCC(C)CC2)c(C#N)c(C)c1[N+](=O)[O-]`: “inactive”.
Consider `Cc1cc(NC(=O)CCN2C(=O)C3C4C=CC(C4)C3C2=O)ccc1Br` (stereo not given), for which the molecule was classed as inactive.
With `CCOc1ccc2[nH]c3c(NCCN(C)C)ncnc3c2c1`, the molecule was classed as inactive.
Next, `Cc1ccc(S(=O)(=O)N(C(=O)c2ccncc2)c2ccc(OC(=O)c3ccncc3)cc2)c(C)c1`: “inactive”; `COc1ccc(C(NC(=O)C2CCN(CCOc3ccc(Cl)cc3Cl)CC2)c2ccccc2C)cn1` (stereo not given): “inactive”.
Next, `COc1cccc(-c2ccc(NC(=O)C3CCCN(Cc4cnn(C(C)C)c4)C3)cc2)c1` (stereo not given): “inactive”.
Consider `Cc1cccc(NC(=O)c2c(C)nn(-c3ccccc3)c2Cl)c1`, for which the outcome was inactive.
As to `CC(C)Oc1cccc(C(=O)C2CCCN(C(=O)c3cc(C(F)(F)F)[nH]n3)C2)c1` (stereo not given), the result was inactive.
Turning to `Cc1ccccc1-c1nc(CS(=O)(=O)CC(=O)N2CCCCC2)c(C)o1`, the result was inactive.
As to `COc1cccc(NC(=O)C(c2ccccc2)N2CCN(c3ccccn3)CC2)c1` (stereo not given), the molecule was called inactive.
Next, `COC(=O)c1ccc2nc(-c3ccc(F)cc3)c(Cc3cccc(F)c3)n2c1`: “inactive”.
Take `COc1ccc(-c2nn(-c3ccccc3C)cc2CNCc2cccnc2)cc1F`: the result was inactive.
Next, `CC1CCc2c(sc3ncn4c(SCC(=O)NCc5ccco5)nnc4c23)C1` (stereo not given): “inactive”.
Next, `CC1CN(CC(=O)Nc2nc3ccccc3s2)CC(C)O1` (stereo not given): “inactive”.
With `O=S(=O)(Nc1ccccc1N1CCCCC1)c1cccs1`, the result was inactive.
Under `Cc1ccn2cc(-c3cccc(NC(=O)c4cccs4)c3)nc2c1` stands “inactive”.
Take `O=S(=O)(Cc1ccc(Cl)cc1)N1CCN(Cc2ccc3c(c2)OCO3)CC1`: the result was inactive.
Next, `Cc1cccc(NS(=O)(=O)c2cc3c(cc2C)NC(=O)CO3)c1`: “inactive”.
Next, `O=C(CSCc1c(Cl)cccc1Cl)NCc1ccccn1`: “inactive”.
As to `Cc1cccc(N2CCN(Cc3nc(-c4ccc(F)cc4F)oc3C)CC2)n1`, the molecule was called inactive.
Consider `CCNc1nc(N)c(C(=O)C23CC4CC(CC(C4)C2)C3)s1`, for which the call was inactive.
Under `CNC(=O)c1sc(-c2ccccn2)nc1C` stands “inactive”.
`Cc1cc(C)c(OCCN(C)Cc2ccccc2)c(Br)c1`: the call was inactive.
Under `O=C(Nc1cc(S(=O)(=O)N2CCCCC2)ccc1N1CCCCC1)C1CC1` stands “inactive”; under `CCCCNC(=O)c1c(N)[nH]c(C(=O)c2ccccc2)c1-c1ccccn1`, “inactive”.
Next, `Cc1nn(S(=O)(=O)c2ccc(Cl)cc2)c(C)c1Sc1ccc([N+](=O)[O-])cc1`: “inactive”.
Next, `Cc1cccc(NC(=O)c2sc3nc(-c4ccccc4)cn3c2C)n1`: “inactive”; `COC(=O)c1ccc(CSc2nc3ccccc3s2)o1`: “inactive”.
Turning to `COc1ccccc1-c1noc2ncnc(Nc3ccccc3C)c12`, the molecule was classed as inactive.
For the molecule `O=C(c1cccs1)c1c[nH]cc1-c1ccccc1`, the call was inactive.
Under `Cc1ccc(CSCC(=O)Nc2ccccc2F)cc1` stands “inactive”; under `COc1ccc(NC(=O)c2ccc(COc3ccccc3Br)o2)c(OC)c1`, “inactive”; under `CCc1nnc(NC(=O)CSc2ncc(-c3ccccc3)[nH]2)s1`, “inactive”.
Under `COc1cccc(NC(=O)C2CCC(CNS(=O)(=O)c3cccc4cccnc34)CC2)c1` (stereo not given) stands “inactive”.
For `CCOC(=O)c1sc(Nc2cccc(Cl)c2)nc1C`, the result was inactive.
Next, `Cn1c(=O)n(C)c2cc([N+](=O)[O-])c(N3CCN(C(=O)c4cccc(F)c4)CC3)cc21`: “inactive”; `Brc1ccc(-c2nc3c4ccccc4ccn3c2Cc2ccccc2)cc1`: “inactive”.
